Compounds with a hit are over-represented: about 3.1% of the library has one in this group of screens.
RAD52 anneal inh = inhibitors of human RAD52 DNA annealing | P43351 | recombinant RAD52 DNA annealing, FRET fluorescence | inhibition, % at 18.7 µM | actives 0.46% (n = 360,000);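 active means every replicate showing at least 50% inhibition; inconclusive means mean inhibition at least 50% but not in every replicate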
dFosB act = mouse delta FosB homodimer activation | purified delta FosB, TAMRA-CDK5 oligo fluorescence polarization; percent of positive-control signal above neutral wells | P13346 | actives 0.99% (n = 340,000) | AID 493131 | activation, % at 25 µM;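 active means mean activation above about 17%, with every replicate also reaching it, limit read from the data, passing the limit was not always enough; inconclusive means only one of the two conditions met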
DENV2 CPE rescue = DENV2-induced cell death inhibition; DENV2-infected cells, cytopathic effect rescue, plate reader; CPE inhibition, % at 9.99 µM; actives 1.7% (n = 350,000); in the data active means CPE inhibition above about 20%, passing the limit was not always enough; inconclusive means no clear call, values can overlap the other calls; tested in BHK-21 cells;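 further: 0% = median of neutral control wells and 100% = median of positive control wells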
RAD54 inh = RAD54 (human) branch migration inhibition; RAD54 Holliday junction branch migration, FAM/BHQ fluorescence; inhibition, % at 10.4 µM; actives 0.14% (n = 360,000); AID 602329;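 active means mean normalized replicate activity at least 40 and at least half of replicates scoring 40 or more; inconclusive means only one of the two criteria met; inactive means mean below 40 and under half of replicates reaching 40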;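 further: 0% = median of neutral control wells and 100% = median of positive control wells; inhibitors cause a drop in the FAM fluorescence signal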
Target sequence (Q92698 whole entry, looked up): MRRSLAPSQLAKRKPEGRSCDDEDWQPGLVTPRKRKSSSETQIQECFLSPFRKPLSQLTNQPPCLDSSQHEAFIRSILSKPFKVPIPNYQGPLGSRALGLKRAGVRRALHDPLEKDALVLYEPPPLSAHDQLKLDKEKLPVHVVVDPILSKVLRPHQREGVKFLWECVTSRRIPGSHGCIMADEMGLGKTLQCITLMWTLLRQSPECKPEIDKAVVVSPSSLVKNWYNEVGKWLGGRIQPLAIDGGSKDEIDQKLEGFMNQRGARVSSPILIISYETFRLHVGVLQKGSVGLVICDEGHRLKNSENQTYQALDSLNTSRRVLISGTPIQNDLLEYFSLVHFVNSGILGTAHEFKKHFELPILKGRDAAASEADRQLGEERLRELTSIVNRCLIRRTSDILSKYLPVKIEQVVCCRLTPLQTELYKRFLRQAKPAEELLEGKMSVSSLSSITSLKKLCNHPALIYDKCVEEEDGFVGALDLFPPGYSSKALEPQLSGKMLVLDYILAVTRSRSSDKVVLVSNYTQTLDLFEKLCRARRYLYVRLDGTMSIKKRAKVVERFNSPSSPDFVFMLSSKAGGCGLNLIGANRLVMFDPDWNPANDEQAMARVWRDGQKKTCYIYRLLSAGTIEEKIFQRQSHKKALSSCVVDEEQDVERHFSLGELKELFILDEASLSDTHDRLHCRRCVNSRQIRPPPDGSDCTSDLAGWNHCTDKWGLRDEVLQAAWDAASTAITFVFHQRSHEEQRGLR
INS-1E GSIS act = primary screen for activators of insulin secretion dependent on glucose, INS-1E cells, GLuc reporter luminescence | activation, % at 16.6 µM | INS-1E GLuc reporter insulin secretion, 2-3 h | AID 743287 | actives 0.61% (n = 370,000);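 active means lowest replicate activation of at least 40%, so every replicate reaches that level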;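 further: 0% = median of neutral control wells and 100% = median of IBMX positive control wells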
MLL AF4-AF9 inh = inhibitors of human MLL-AF4/AF9 interaction; AlphaScreen, biotin-AF4 peptide binding to FLAG-AF9; inhibition, % at 10 µM; P42568; actives 0.47% (n = 350,000);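 active means every replicate reaching a set inhibition limit, whatever the replicate mean, cut at about 25% in these data; inconclusive means mean inhibition reaches that limit but some replicates miss it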;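 further: 0% = plate neutral control median and 100% = total signal loss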
* = called active by the depositor; ? = inconclusive; . = no result given.

SMILES	RAD52 anneal inh	dFosB act	DENV2 CPE rescue	RAD54 inh	INS-1E GSIS act	MLL AF4-AF9 inh
CC=Cc1ccc2n(c1=O)C[C@@H]1[C@@H](CO)[C@H](C(=O)NC3Cc4ccccc4C3)N(CC3CC3)[C@H]21 (mixture of isomers)	-51.3	.	75.4*	-4.2	-5.4	3.3
C[C@H]1CN([C@@H](C)CO)C(=O)c2cccc(NC(=O)CCCCCC(=O)Nc3ccccc3N)c2O[C@@H]1CN(C)C	-4.6	.	23.4*	.	1.4	1.6
CCCNC(=O)C1(C)CCN(C(=O)c2cccc(C#N)c2)C1 (stereo not drawn)	-7.9	.	3.8	-11.0	7.9	27.8*
O=C(COc1nncc2ccccc12)NCC(F)(F)F	-3.1	-8.2	3.3	.	44.1*	-1.7
COc1ccc(/C=C2/SC(=O)N(NS(=O)(=O)c3ccccc3)C2=S)cc1OC	-69.0	-3.2	-4.7	-2.9	48.7*	7.1
COc1ccc(OC)c(S(=O)(=O)Nc2cc3c4c(c2)CCN4C(=O)CC3)c1	4.2	-0.8	-2.8	6.4	15.5	-1.1
CC(O)CNc1nc2sc3c(c2c(=O)n1CCc1ccccc1)CCCCC3 (stereo not drawn)	-10.5	-3.3	-1.5	.	-12.3	7.0
C[C@H](CO)N1C[C@H](C)[C@H](CN(C)C(=O)Cc2ccncc2)Oc2ncc(C3=CCCC3)cc2C1=O	-4.4	.	9.9	-2.0	16.2	-5.3
Nc1ccc(OCCCc2c(N)nc(N)nc2N)cc1	5.0	21.2*	5.4	7.6	6.0	9.0
Cc1noc(C)c1S(=O)(=O)Nc1ccc2c(c1)C(=O)N([C@@H](C)CO)C[C@@H](C)[C@H](CN(C)C(=O)CCC(F)(F)F)OCCCC[C@@H](C)O2	3.0	.	3.1	3.5	6.1	0.1
Nc1c(Cl)cc(C2=NCCn3nc4ccccc4c32)cc1Cl	-25.3	4.4	21.5*	1.7	-3.6	13.7
CCOC(=O)c1cnc(SCCc2ccccc2)nc1N	.	-2.3	.	4.0	-20.3	.
CCOC(=O)c1ccc(Nc2nc(=O)c3cccnc3s2)cc1	.	-6.6	.	5.5	-2.0	.
CN1Cc2c(N3CCOCC3)nc3sc(C(=O)c4ccc(Br)cc4)c(N)c3c2CC1(C)C	28.8	.	-18.6	13.6	.	30.5*
Cc1ccnc(NC(=O)CNC(=O)c2ccco2)c1	-9.2	2.5	-8.7	-7.2	45.2*	-1.7
O=C1CSC2=NC3(CO)Oc4ccccc4[C@H]([C@H]3CO)N12	10.9	.	27.4*	-2.3	.	-0.5
COc1ccc(CCNC(=O)CCCc2ccccc2)cc1OC	-13.6	-0.1	-0.6	-16.8	55.3*	-1.4
CCOc1cc(C2C3=C(CC(C)(C)CC3=O)N(CCCOC)C3=C2C(=O)CC(C)(C)C3)ccc1OC	-18.0	-11.4	1.6	2.6	8.2	29.0*
Cc1ccc(NCCCn2cnc(C(=O)Nc3ccc(C)c(C)c3)n2)cc1C	4.2	-10.0	8.7	-25.2	0.8	-3.8
COc1ccc2c(c1)OC1(C)CC2C(C(=O)c2ccccc2OC)C(=O)N1 (stereo not drawn)	-4.3	-8.6	2.0	3.3	.	48.5*
CC1(C)CC2CC(C)(CN2/C=C2/CCCCC2=O)C1 (stereo not drawn)	-30.0	2.2	3.2	-20.5	-1.0	32.2*
C1CCC(C(CC2CCCCN2)C2CCCCC2)CC1 (stereo not drawn)	39.2	-1.0	12.3	21.4	103.6*	12.2
CCC(=O)N1CCCCN2[C@H](CO)[C@H](c3ccc(C#Cc4cccnc4)cc3)[C@H]2C1	-3.3	.	-1.2	4.2	16.7	-2.9
C[C@@H]1CCCCO[C@H](CN(C)C(=O)c2ccccc2)[C@H](C)CN([C@@H](C)CO)C(=O)c2cc(NC(=O)CCCCCC(=O)Nc3ccccc3N)ccc2O1	-36.2	.	20.3*	8.2	3.3	4.3
C[C@@H]1CN([C@H](C)CO)C(=O)c2cc(NC(=O)Nc3cccc4ccccc34)ccc2O[C@@H]1CN(C)Cc1ccc(-c2ccccc2)cc1	17.1	.	5.3	-6.4	22.1	-0.2
SMILES	RAD52 anneal inh	dFosB act	DENV2 CPE rescue	RAD54 inh	INS-1E GSIS act	MLL AF4-AF9 inh
C[C@H](CO)N1C[C@H](C)[C@H](CN(C)CC2CC2)Oc2ccc(NC(=O)CCC(F)(F)F)cc2CC1=O	11.0	.	20.7*	-9.2	8.4	-1.7
Cc1ccc(S(=O)(=O)Nc2ccc3c(c2)C(=O)N([C@@H](C)CO)C[C@H](C)[C@@H](CN(C)S(=O)(=O)c2ccc(C)cc2)OCCCC[C@@H](C)O3)cc1	-12.1	.	6.4	-3.5	-38.2	-5.3
COCC(=O)N1C[C@H]2[C@@H](c3ccccc31)[C@@H](CO)N2Cc1ccccc1Cl	-6.0	.	?	7.4	3.0	-2.1
Oc1cccc(Nc2nc(NCC3CCCO3)c3ccccc3n2)c1 (stereo not drawn)	.	59.2*	.	28.4	.	.
O=C(C[C@H]1CC[C@@H]2[C@H](COC[C@@H](O)CN2CC2CCCCC2)O1)NCC1CC1	20.1	.	10.6	2.5	5.8	-4.3
COc1cc(C(=O)Nc2ccccc2-c2nnn(CC(N)=O)n2)cc(OC)c1OC	.	-10.8	.	-4.4	.	.
COc1ccc(/C=C2\SC(=O)N(CC(=O)Nc3cccc(C)c3)C2=O)cc1O	0.2	18.9*	-0.2	-10.2	-10.8	-0.2
C[C@@H]1CN([C@H](C)CO)C(=O)c2cc(NC(=O)Nc3ccc4c(c3)OCO4)ccc2O[C@@H](C)CCCCO[C@H]1CN(C)Cc1ccc2c(c1)OCO2	17.2	.	15.6	6.0	-32.9	38.7*
CC1(C(=O)NS(=O)(=O)Cc2ccccc2)CCN1C(=O)c1ccc(C2CCCCC2)cc1 (stereo not drawn)	-7.6	.	-4.5	-2.5	2.0	-1.3
O=C(c1ccccc1)N(C(=O)c1ccccc1)N1CCCC1	-16.2	-2.0	-10.2	1.6	45.5*	-1.8
O=C(c1ccccc1F)N1CCC2CC1c1cc(N3CCCCC3)ccc12 (stereo not drawn)	-56.1	.	41.7*	-0.4	.	10.6
C[C@@H]1CC=CC[C@H](c2cccc(Cl)c2)NC(=O)[C@@H](Cc2ccccc2)N(C)C(=O)c2ccccc2O1 (mixture of isomers)	.	.	.	.	-16.9	.
N#C[C@@H]1[C@@H](c2ccc(C3=CCCC3)cc2)[C@@H](CO)N1C(=O)NC1CCCC1	-22.9	.	16.9	-0.5	8.0	-1.1
COCC(=O)Nc1ccc2c(c1)C(=O)N(C)C[C@H](OC)[C@@H](C)CN(C(=O)NC(C)C)[C@@H](C)CO2	-15.4	.	1.3	-5.7	1.7	-2.5
C[C@@H]1CN([C@H](C)CO)C(=O)c2cccc(N(C)C)c2O[C@H]1CN(C)Cc1ccccc1	-7.4	.	0.7	1.5	28.6	-1.3
CCCNC(=O)N[C@@H]1CC[C@@H](CCn2cc(C3CCCC3)nn2)O[C@H]1CO	-2.6	.	33.2*	8.6	-0.2	-1.0

Compound activity (PubChem)
